Results taken from PubChem BioAssay.
The source made the active and inactive calls. Unless noted, how the calls were made is not given here.

Experiments:
[1] = resazurin metabolic signal in HepG2 cells – cell-based, resazurin fluorescence, 24 h, PK04 Diversity Set, profiling panel (AID 1172); conditions: HepG2 viability, higher = more signal
[2] = budding yeast growth changes without added modifier – OD600, strain BY4716, 24 h, basal condition, primary screen (AID 1173); conditions: S. cerevisiae BY4716 growth, OD600, 24 h; higher = more signal, called active from +8 up or from −8 down
[3] = viability profiling in MM1S myeloma cells – cell-based, resazurin fluorescence, basal, 24 h, PK04 Diversity Set, profiling panel (AID 1174); conditions: higher = more signal, called active from +8 up or from −8 down;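 further: MM1S multiple myeloma cell line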
[4] = molecular target: Dihydroorotate dehydrogenase (quinone), mitochondrial (Plasmodium falciparum (isolate 3D7)) (UniProt Q08210); assay: inhibition of P. falciparum DHODH – biochemical, C-terminal His tag, absorbance 600 nm, primary screen (AID 1175); conditions: PfDHODH enzyme, DCIP absorbance 600 nm; higher = more signal, called active from +8 up or from −8 down;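 further: recombinant parasite enzyme with a five histidine tag at its C terminus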
Chain of Dihydroorotate dehydrogenase (quinone), mitochondrial (Plasmodium falciparum (isolate 3D7)) (Q08210 whole entry, looked up): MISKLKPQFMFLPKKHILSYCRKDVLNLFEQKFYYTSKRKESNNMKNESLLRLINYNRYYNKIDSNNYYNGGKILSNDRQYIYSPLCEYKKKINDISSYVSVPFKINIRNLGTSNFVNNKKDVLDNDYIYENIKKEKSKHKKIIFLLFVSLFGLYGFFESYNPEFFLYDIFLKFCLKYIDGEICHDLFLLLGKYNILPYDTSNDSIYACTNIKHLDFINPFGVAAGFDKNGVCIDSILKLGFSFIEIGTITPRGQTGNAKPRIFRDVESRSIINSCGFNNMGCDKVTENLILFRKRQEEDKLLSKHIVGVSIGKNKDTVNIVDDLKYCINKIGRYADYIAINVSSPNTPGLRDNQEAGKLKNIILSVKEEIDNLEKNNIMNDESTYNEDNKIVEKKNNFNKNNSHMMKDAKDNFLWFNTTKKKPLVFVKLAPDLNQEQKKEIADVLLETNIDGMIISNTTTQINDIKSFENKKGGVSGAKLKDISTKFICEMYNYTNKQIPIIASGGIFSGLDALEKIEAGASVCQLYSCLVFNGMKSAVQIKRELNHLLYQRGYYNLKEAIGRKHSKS

[5] = inhibition of PAO1 biofilm formation – strain PAO1, LB-PBS medium, absorbance 600 nm, primary screen (AID 1176); conditions: P. aeruginosa PAO1 growth/biofilm, A600, 12 h; higher = more signal
[6] = growth modulation of vineyard yeast isolate – strain RM11-1a, OD600, basal, 24 h, primary screen (AID 1177);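 further: cultures grown under basal conditions with no added stressor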; conditions: S. cerevisiae RM11-1a growth, OD600, 24 h; higher = more signal, called active from +8 up or from −8 down
[7] = growth of efflux-deficient E. coli DRC39 – strain DRC39, OD650, 24 h, E. coli filamentation inducers, primary screen (AID 1178);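 further: growth measured as culture turbidity by optical density at 650 nm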; conditions: E. coli DRC39 acrAB, higher = more signal, called active from +8 up or from −8 down
[8] = growth of efflux-deficient E. coli DRC39 – strain DRC39, OD650, 48 h, E. coli filamentation inducers, primary screen (AID 1179);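 further: screen aims at cell division blockers that make cells filament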; conditions: E. coli DRC39 delta-acrAB growth, higher = more signal, called active from +8 up or from −8 down
[9] = viability profiling in RPMI8226 myeloma cells – cell-based, resazurin fluorescence, basal, 24 h, PK04 Diversity Set, profiling panel (AID 1180); conditions: higher = more signal;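 further: RPMI8826 multiple myeloma cell line at 5000 cells per well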
[10] = molecular target: E3 ubiquitin-protein ligase XIAP (Homo sapiens) (UniProt P98170); assay: small molecules binding XIAP protein – biophysical, small-molecule microarray, fluorescence 635 nm, primary screen (AID 1181); conditions: higher = more signal;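 further: score merges 667 nm emission and signal to noise over triplicate slides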
Chain of E3 ubiquitin-protein ligase XIAP (Homo sapiens) (P98170 whole entry, looked up, the tested form may be a part): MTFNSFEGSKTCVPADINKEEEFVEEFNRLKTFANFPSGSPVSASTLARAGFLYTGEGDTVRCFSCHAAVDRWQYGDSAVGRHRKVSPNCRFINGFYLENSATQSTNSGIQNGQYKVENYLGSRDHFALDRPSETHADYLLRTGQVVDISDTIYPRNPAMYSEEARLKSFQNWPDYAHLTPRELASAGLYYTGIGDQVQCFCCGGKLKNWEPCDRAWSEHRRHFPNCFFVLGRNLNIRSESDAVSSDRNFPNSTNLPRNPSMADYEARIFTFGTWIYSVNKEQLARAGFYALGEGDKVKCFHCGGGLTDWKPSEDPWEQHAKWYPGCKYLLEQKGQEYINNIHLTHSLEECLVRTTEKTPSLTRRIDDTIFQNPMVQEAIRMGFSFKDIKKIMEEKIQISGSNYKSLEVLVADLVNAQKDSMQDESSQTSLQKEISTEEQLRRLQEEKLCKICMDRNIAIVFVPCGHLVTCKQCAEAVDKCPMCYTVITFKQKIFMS

[11] = test system: XIP peptide (Xip251-270) binding; assay: XIP fragment 251-270 binding compounds – biochemical, small-molecule microarray, fluorescence 635/667 nm, 0.1 µg/mL protein, primary screen (AID 1182); conditions: fluorescent protein binding, 635 nm, higher = more signal, called active from +8 up or from −8 down
XIP peptide (Xip251-270) = assay: compounds binding XIP fragment 251-270 – biochemical, small-molecule microarray, fluorescence 635/667 nm, 0.5 µg/mL protein, primary screen (AID 1183); conditions: fluorescence 635 nm, higher = more signal
[12] = blood-stage malaria parasite viability loss – strain 3D7, DAPI fluorescence, 100 nL, primary screen (AID 1184);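 further: parasites grown inside human red blood cells in medium with human serum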; conditions: P. falciparum 3D7 growth, 3 d, higher = more signal
[13] = molecular target: Homeobox protein Hox-A13 (Mus musculus) (UniProt Q62424); assay: disruptors of Hoxa13 oligonucleotide interaction – biochemical, fluorescence polarization, labeled oligonucleotide, primary screen (AID 1185); conditions: Hoxa13:DNA binding, 15 min, higher = more signal, called active from +8 up or from −8 down
Chain of Homeobox protein Hox-A13 (Mus musculus) (Q62424 whole entry, looked up): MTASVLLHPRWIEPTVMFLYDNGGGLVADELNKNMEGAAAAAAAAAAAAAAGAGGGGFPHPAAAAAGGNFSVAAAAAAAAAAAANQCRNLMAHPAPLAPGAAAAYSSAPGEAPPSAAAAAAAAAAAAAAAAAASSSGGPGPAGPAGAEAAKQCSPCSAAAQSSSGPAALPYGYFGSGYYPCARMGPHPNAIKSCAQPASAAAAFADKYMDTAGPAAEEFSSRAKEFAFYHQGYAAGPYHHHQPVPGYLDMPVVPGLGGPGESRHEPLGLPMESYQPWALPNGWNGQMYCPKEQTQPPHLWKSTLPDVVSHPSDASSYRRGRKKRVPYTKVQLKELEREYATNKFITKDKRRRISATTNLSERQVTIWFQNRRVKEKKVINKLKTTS

[14] = blockers of DNA damage checkpoint Chk1 activation – imaging, HeLa, hydroxyurea, phospho-Chk1 antibody, percent positive cells, primary screen (AID 1186); conditions: hydroxyurea-induced phospho-Chk1 immunofluorescence imaging, higher = more signal
[15] = blockers of DNA damage checkpoint Chk1 activation – imaging, HeLa, hydroxyurea, phospho-Chk1 nuclear intensity, primary screen (AID 1187); conditions: hydroxyurea-induced phospho-Chk1 immunofluorescence imaging, higher = more signal

SMILES	z-score [1]	z-score [2]	z-score [3]	composite z-score [4]	z-score [5]	z-score [6]	z-score [7]	z-score [8]	z-score [9]	composite z-score [10]	composite z-score [11]	composite z-score (XIP peptide (Xip251-270))	z-score [12]	z-score [13]	z-score [14]	z-score [15]
CC(C)N1CC=CC23O[C@@H]4C=CCOC(=O)[C@@H]4[C@H]2C(=O)N(CCO)[C@@H]3C1=O (stereo not given in full)	0.545	0.684 (inactive)	0.813 (inactive)	-1.12 (inactive)	0.0683 (inactive)	0.445 (inactive)	0.173 (inactive)	0.0539 (inactive)	0.393	0.0368	-0.145 (inactive)	-0.014	0.74	-2.98 (inactive)	-0.514 (inactive)	-0.419 (inactive)
COc1cc2c(cc1OC)CN(C(=O)[C@@H]1[C@H]3C(=O)O[C@H](c4ccccc4)[C@H](c4ccccc4)N3[C@H](c3ccccc3OCCO)[C@@]13C(=O)Nc1ccc(C#CCNC(N)=O)cc13)CC2	0.0227	0.74 (inactive)	-0.148 (inactive)	-0.839 (inactive)	2.93 (inactive)	3 (inactive)	1.13 (inactive)	1.31 (inactive)	0.088	0.153	0.12 (inactive)	0.811	-2.17	2.09 (inactive)	-0.229 (inactive)	-0.232 (inactive)
COCCOC(=O)N1C(=O)[C@@]2(c3ccccc31)[C@H](C(=O)Nc1nc3ccccc3s1)[C@H]1C(=O)O[C@H](c3ccccc3)[C@H](c3ccccc3)N1[C@@H]2c1ccc(OCCO)cc1	0.353	1.42 (inactive)	-0.477 (inactive)	-0.691 (inactive)	3.49 (inactive)	1.75 (inactive)	0.0253 (inactive)	-0.383 (inactive)	-0.162	0.0641	0.886 (inactive)	0.805	-1.13	0.34 (inactive)	-0.178 (inactive)	-0.249 (inactive)
C=C(COC)C(=O)CC[C@@H](OC(=O)c1cccnc1)c1ccc(CO)o1	0.114	-0.0873 (inactive)	0.78 (inactive)	-0.604 (inactive)	0.649 (inactive)	-0.318 (inactive)	0.831 (inactive)	0.555 (inactive)	0.807	-0.0802	0.457 (inactive)	0.496	-0.469	-4.3 (inactive)	0.201 (inactive)	0.679 (inactive)
O=C1C2C=CC(C(O)c3ccc(F)cc3)N(Nc3ccccc3)C2C(=O)N1c1ccccc1 (stereo not given)	-1.24	-3.05 (inactive)	-1.33 (inactive)	0.485 (inactive)	0.888 (inactive)	0.723 (inactive)	-0.811 (inactive)	0.128 (inactive)	-0.535	-0.229	0.669 (inactive)	-0.168	0.191	-4.12 (inactive)	-0.125 (inactive)	-0.391 (inactive)
O=C1N(CCS(=O)(=O)c2ccccc2)Cc2ccccc2C[C@]12N=C(c1ccc(OCCCO)cc1)O[C@@H]2c1ccccc1	-1.08	1.07 (inactive)	-2.68 (inactive)	-1.48 (inactive)	0.0658 (inactive)	1.52 (inactive)	-0.0937 (inactive)	1.28 (inactive)	-1.99	0.0191	0.194 (inactive)	0.789	-2.34	-2.61 (inactive)	-0.719 (inactive)	-0.709 (inactive)
COCCOC(=O)N1C(=O)[C@@]2(c3cc(C#CC4=CCCCC4)ccc31)[C@H](C(=O)N1CCc3cc(OC)c(OC)cc3C1)[C@H]1C(=O)O[C@H](c3ccccc3)[C@H](c3ccccc3)N1[C@@H]2c1ccccc1OCCO	-0.437	1.11 (inactive)	0.224 (inactive)	-0.0424 (inactive)	2.41 (inactive)	1.78 (inactive)	-0.649 (inactive)	0.418 (inactive)	-0.135	0.0039	0.0851 (inactive)	0.544	-2.23	2.24 (inactive)	-0.0513 (inactive)	0.226 (inactive)
CCOC(=O)C1=C[C@@H](CC)N(S(=O)(=O)c2ccc(C)cc2)[C@H]1c1ccccc1	-0.203	1.21 (inactive)	-0.666 (inactive)	-0.157 (inactive)	0.325 (inactive)	0.501 (inactive)	-0.823 (inactive)	-0.604 (inactive)	-1.05	0.289	0.54 (inactive)	0.208	-1.81	-2.63 (inactive)	0.553 (inactive)	0.54 (inactive)
CCCCCCCCCCC(O)C1C=CC2C(=O)N(Cc3ccccc3)C(=O)C2N1n1cnnc1 (stereo not given)	-1.17	-0.472 (inactive)	-1.39 (inactive)	-1.2 (inactive)	-0.541 (inactive)	-0.623 (inactive)	-0.845 (inactive)	-0.592 (inactive)	-1.15	-0.0085	0.109 (inactive)	0.609	-1.08	-2.2 (inactive)	0.577 (inactive)	-0.034 (inactive)
[N-]=[N+]=NCc1ccccc1C[C@]1(C(=O)NCC(O)CO)N=C(c2ccc(OCCCO)cc2)O[C@H]1c1ccccc1N=[N+]=[N-] (stereo not given in full)	0.207	0.664 (inactive)	-0.403 (inactive)	1.83 (inactive)	0.208 (inactive)	2.8 (inactive)	1.22 (inactive)	0.0128 (inactive)	-0.986	-0.0057	-0.188 (inactive)	0.0926	-2.25	-3.25 (inactive)	-0.985 (inactive)	-1.52 (inactive)
